This passage reports AC50 and outcome results from PubChem BioAssay (EPA / NIEHS).

Molecules are shown by their SMILES. Where “and” joins values, the source holds several entries; their conditions need not be identical. Equal entries are not always repeated. Inconclusive results are not listed. Where a structure was tested more than once in an assay, its records may differ in their call. Calls of active or inactive are those of the source. Rule for the calls: active = hit-call score of the fitted dose curve at least 0.9, where 1 is the maximum; inconclusive = response in the unintended direction; inactive = score below 0.9.

In this test the target is Nuclear receptor subfamily 1 group I member 2 (Mus musculus) (UniProt O54915). Briefly: ATG_mPXR_XSP2: Attagene TRANS-FACTORIAL Multi-Species (XSP1) HepG2 Assay for mouse Pregnane X Receptor (PXR) (AID 2283831). The method, then: ATG_XSP2_multi-species_TRANS is a cell-based, multiplexed assay created by modifying the existing Attagene TRANS-FACTORIAL system to include a panel of nuclear receptors from some or all the following species: human (Homo sapiens), mouse (Mus musculus), frog (Xenopus laevis), zebrafish (Danio rerio), chicken (Gallus gallus), and turtle (Chrysemys picta). The ECOTOX-FACTORIAL format uses HepG2, a human liver cell line, with measurements taken at 24 hours after chemical dosing in a 24-well plate. Xsp2 included 3 nM 6-alpha-fluorotestosterone and 1.5 nM norgestrel to stimulate the androgen receptor.ATG_mPXR_XSP2 is one of 29 assay components measured or calculated from the ATG_XSP2_multi-species_TRANS assay. It is designed to make measurements of mRNA induction, a form of inducible reporter, as detected with fluorescence intensity signals by Reverse transcription polymerase chain reaction (RT-PCR) and Capillary electrophoresis technology.The assay endpoint ATG_mPXR_XSP2 was analyzed in the positive analysis fitting direction relative to DMSO as the negative control and baseline of activity. Using a type of inducible reporter, measures of mRNA for gain-of-signal activity can be used to understand the reporter gene at the transcription factor-level as they relate to the gene PXR. Furthermore, this assay endpoint can be referred to as a primary readout, because this assay has produced multiple assay endpoints where this one serves a reporter gene function. To generalize the intended target to other relatable targets, this assay endpoint is annotated to the nuclear receptor intended target family, where the subfamily is non-steroidal.
Sequence of Nuclear receptor subfamily 1 group I member 2 (Mus musculus) (O54915 whole entry, looked up): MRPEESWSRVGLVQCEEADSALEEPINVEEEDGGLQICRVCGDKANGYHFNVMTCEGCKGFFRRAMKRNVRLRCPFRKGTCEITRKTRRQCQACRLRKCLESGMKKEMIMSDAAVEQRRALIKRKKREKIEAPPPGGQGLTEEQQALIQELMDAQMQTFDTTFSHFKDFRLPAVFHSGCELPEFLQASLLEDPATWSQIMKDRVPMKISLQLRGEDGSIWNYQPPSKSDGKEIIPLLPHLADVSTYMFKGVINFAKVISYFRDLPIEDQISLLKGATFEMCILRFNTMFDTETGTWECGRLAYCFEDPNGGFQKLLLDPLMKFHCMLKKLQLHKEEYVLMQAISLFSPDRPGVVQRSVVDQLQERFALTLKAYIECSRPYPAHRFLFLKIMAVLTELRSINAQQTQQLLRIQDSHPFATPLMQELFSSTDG
Human liver HepG2 cells are transiently transfected with multiple reporter transcription units (MRTUs) in 6-well plates using FuGene 6 reagent (Roche; 3 ml FuGene/1 mg DNA). The MRTU constructs are regulated by a cis-regulating element (promoter). […] A major difference between the CIS and TRANS system is that in CIS activities of endogenous TFs are measured, whereas the TRANS assay evaluates changes in activities of exogenous, chimeric NR-Gal4 proteins. […] At the end of 24 hour incubation, total RNA was isolated using TriZol reagent (Invitrogen). The isolated RNA is then reverse-transcribed using oligo(dT) primer and Mo-MLV reverse transcriptase (Invitrogen) with DNAse I (Ambion) treatment for 30 min. The one-tenth of the produced cDNA was amplified by PCR using Taq DNA polymerase (Invitrogen) and two reporter sequence-specific primers. The PCR products were fluorescently labeled by primer extension with 6-arboxyfluorescein (6-FAM) 5'-labeled reporter sequence-specific primer (2 min at 95 C, 20 s at 68 C and 10 min at 72 C) and these products were digested with 5U of HpaI (New England Biolabs) for 2h at 37 C. The fragments were purified using Qiaquick PCR columns (Qiagen), analyzed on an ABI 3130xL genetic analyzer (Applied Biosystems) with peak positions identified by using a set of X-rhodamine (ROX)-labeled MapMarker1000 molecular weight standards (BioVentures). The raw capillary electrophoresis data was processed using Attagraph software (Attagene).
The AC50 is the concentration at which the activity in the assay is half-maximal. For `N[C@@H](Cc1cc(I)c(Oc2ccc(O)c(I)c2)c(I)c1)C(=O)O`, the AC50 is 22.7 µM (active).

In the case of `C=CCOC(Cn1ccnc1)c1ccc(Cl)cc1Cl` (configuration not stated), the AC50 is 1.34 µM (active).

`CN(C)C(=O)Nc1ccc(Cl)c(Cl)c1`: the result was inactive and the AC50 is 6.9 µM (active).

With `CCN(Cc1c(F)cccc1Cl)c1c([N+](=O)[O-])cc(C(F)(F)F)cc1[N+](=O)[O-]`, the AC50 was 284 nM (active) and 656 nM (active).

Consider `CC1(C)C(C=C(Cl)Cl)C1C(=O)OCc1cccc(Oc2ccccc2)c1` (configuration not stated), for which the AC50 is 3.06 µM (active).

On to `Oc1ccc(C(c2ccc(O)cc2)C(Cl)(Cl)Cl)cc1`, for which the call was inactive.

`CC(=O)S[C@@H]1CC2=CC(=O)CC[C@]2(C)[C@H]2CC[C@@]3(C)[C@@H](CC[C@@]34CCC(=O)O4)[C@H]12`: the concentration at half-maximal activity (AC50) was 0.483 µM (active).

For the molecule `CCCCC(CC)COC(=O)c1ccccc1C(=O)O` (configuration not stated), the AC50 was 3.81 µM (active).

With `C#C[C@]1(O)CC[C@H]2[C@@H]3CCC4=CC(=O)CC[C@@H]4[C@H]3CC[C@@]21CC`, the call was inactive.

Turning to `CCCCC(CC)CN1C(=O)C2C3C=CC(C3)C2C1=O` (configuration not stated), the half-maximal activity concentration (AC50) is 1.34 µM (active).

On to `CSC(=O)c1cccc2nnsc12`, for which the molecule was classed as inactive.
